Assay results published in PubChem BioAssay (Tox21).
Values without a mark were called inactive. Inconclusive results are not listed. A call without a number means that no potency is given here. Calls of active or inactive are those of the source. Unless noted, calls follow the shape of the dose curve; as a rule, active = well fitted curve in the direction sought with a large enough effect in the repeat runs; inconclusive = weak or mixed curves; inactive = no such curve, though single readings can be large; an effect the other way counts as inactive or inconclusive.

What was measured:
[1] = qHTS assay for small molecule agonists of the p53 signaling pathway (AID 651631; calls by dose curve; also: nearly all actives have a fitted effect of over 15% in size)
Method in brief: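 Stably transfected HCT-116 cells (beta-lactamase behind p53 response elements) get compounds after a 5 h settling period; 16 h later at 37 °C, FRET substrate is loaded and fluorescence read after 2 h.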

[2] = qHTS assay for small molecules that induce genotoxicity in human embryonic kidney cells expressing luciferase-tagged ATAD5 (AID 651632); also: nearly all actives have a fitted effect of over 15% in size
Method in brief: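 Reporter cells (HEK293T) express luciferase-tagged ATAD5, a protein that accumulates after DNA damage. Treat 16 hr at 37C/5% CO2, add Amplite, wait 30 min at RT, and read luminescence.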

[3] = qHTS assay for small molecule agonists of the p53 signaling pathway - cell viability (AID 651633; calls by dose curve;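 also: p53RE-bla HCT reporter cells with a stable beta-lactamase p53 reporter; series mostly up to about 83 µM; nearly all actives have a fitted effect of over 30% in size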)
Method in brief: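 p53RE-bla cells were treated with compound for 16 hours at 37 C. Cytotoxicity was then measured as CellTiter-Glo luminescence after 30 min at room temperature.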

[4] = qHTS assay for small molecules that induce genotoxicity in human embryonic kidney cells expressing luciferase-tagged ATAD5 - cell viability (AID 651634; calls by dose curve; also: nearly all actives have a fitted effect of over 25% in size)
Method in brief: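 Seeding of 2,000 HEK293T ATAD5-luciferase cells per well preceded pin-tool compound transfer. Plates sat 15.5 hr at 37C under 5% CO2, then fluorescence was read after 30 min with CellTiter-Fluor.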

[5] = qHTS assay for small molecule disruptors of the mitochondrial membrane potential (AID 720635); also: potency is read from the fitted curve at half-maximal effect
Method in brief: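 HepG2 cells exposed to compound 1 hr at 37C, then Mito-MPS dye 30 min. Ratio read of aggregate (540/590 nm) versus monomer (490/535 nm) fluorescence.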

[6] = qHTS assay to test for compound auto fluorescence at 590 nm (red) in HepG2 cells (AID 720674)
Method in brief: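 Seeding: 2,000 HepG2 cells/well, MEM/10% FBS, overnight 37 C. Dosing: compound vs DMSO. Incubation: 1 hr, 37 C, 5% CO2. Read: fluorescence 540 ex/590 em, Rose Bengal sodium as red reference.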

[7] = qHTS assay to test for compound auto fluorescence at 535 nm (green) in HepG2 cells (AID 720675)
[8] = qHTS assay to test for compound auto fluorescence at 460 nm (blue) in HEK293 cells (AID 720678)
Method in brief: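 Measured: blue fluorescence (Ex 405/Em 460 nm) of compound-treated HEK293 cells, incubated overnight at 37C with 5% CO2 and scaled to triamterene equivalents.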

[9] = qHTS assay to test for compound auto fluorescence at 590 nm (red) in HEK293 cells (AID 720679)
Method in brief: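 Using HEK293 cells at 2,000 per well, the screen added 23 nL of each compound after cell attachment and incubated overnight (37C, 5% CO2). The plate reader then captured red-label fluorescence, Ex/Em 540/590nm.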

[10] = qHTS assay for small molecule disruptors of the mitochondrial membrane potential - cell viability (AID 720634; calls by dose curve;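 also: human HepG2 liver cancer cells; series mostly up to about 83 µM; nearly all actives have a fitted effect of over 20% in size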)
Method in brief: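 Measuring cytotoxicity alongside mitochondrial potential, the screen quantified ATP by luminescence in HepG2 cells after 1 hr compound incubation and a 30 min room-temperature CellTiter-Glo step.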

SMILES	outcome [1]	outcome [2]	outcome [3]	Potency [4]	Potency [5]	outcome [6]	outcome [7]	outcome [8]	outcome [9]	outcome [10]	fluorescence, % of fluorescein control [7]	fluorescence, % of triamterene [8]	fluorescence, % of fluorescent control [9]
C1=CCC(c2ccccc2)CC1 (stereo unspecified)	inactive	inactive	inactive	inactive	inactive	inactive	inactive	inactive	inactive				
CCCCCC(=O)OCC	inactive	inactive	inactive	inactive			inactive	inactive	inactive	inactive			
CCOC(=O)CCCCCCCCC(=O)OCC	inactive	inactive	inactive	inactive		inactive	inactive	inactive	inactive				
COCC(=O)Nc1c(I)c(C(=O)NCC(O)CO)c(I)c(C(=O)N(C)CC(O)CO)c1I (stereo unspecified)	inactive	inactive		inactive						inactive	0.0261% [at 18.6 µM]	-0.157% [at 18.6 µM]	0.231% [at 18.6 µM]
CCC(=O)OCCC(C)CCC=C(C)C (stereo unspecified)	inactive	inactive	inactive	inactive		inactive	inactive		inactive				
C=C(C)C(=O)OCCCCCCOC(=O)C(=C)C	inactive	inactive		inactive	inactive	inactive	inactive	inactive	inactive				
FC(F)(F)c1ccc(Cl)cc1Cl	inactive	inactive		inactive			inactive	inactive	inactive				
CO[Si](CCCCl)(OC)OC	inactive	inactive		inactive	60.2 µM (active)	inactive	inactive		inactive	inactive			
C=C(C)C(=O)OC	inactive		inactive	inactive	inactive		inactive	inactive	inactive	inactive			
Cc1cc(C)cc([N+](=O)[O-])c1	inactive	inactive		inactive	inactive	inactive		inactive	inactive	inactive			
CC(C)C(=O)c1ccccc1	inactive	inactive	inactive	inactive		inactive	inactive	inactive	inactive				
CC1(N)CCC(C(C)(C)N)CC1 (stereo unspecified)	inactive	inactive		inactive	inactive	inactive	inactive		inactive	inactive			
CCOc1ccc(NC(=O)OC(C)C)cc1OCC	inactive	inactive		inactive		inactive	inactive	inactive	inactive				
CCS(=O)(=O)CCn1c([N+](=O)[O-])cnc1C	inactive	inactive		inactive	inactive						-0.217% [at 18.6 µM]		0.0006% [at 18.6 µM]
CC(=O)Nc1ccc(C)cc1	inactive	inactive		inactive		inactive	inactive	inactive	inactive	inactive			
OCCCCCCCl	inactive	inactive		inactive	inactive	inactive	inactive	inactive	inactive				
CC(C)=CC(C)(C)C	inactive	inactive	inactive	inactive			inactive	inactive	inactive				
CCOC(=O)OCC/C(SC(=O)OCC)=C(\C)N(C=O)Cc1cnc(C)nc1N	inactive	inactive		inactive	inactive	inactive	inactive		inactive				
